Experimental data published in PubChem BioAssay (Tox21).
Inconclusive results are not listed. A call without a number means that no potency is given here. A number with no mark means an inactive call. Calls of active or inactive are those of the source. Unless noted, calls follow the shape of the dose curve; as a rule, active = well fitted curve in the direction sought with a large enough effect in the repeat runs; inconclusive = weak or mixed curves; inactive = no such curve, though single readings can be large; an effect the other way counts as inactive or inconclusive.

Columns and labels:
[1] = qHTS assay to identify small molecule antagonists of the estrogen related receptor (ERR) signaling pathway from Tox21 library - cell viability counter screen (AID 1224834); also: nearly all actives have a fitted effect of over 30% in size
Procedure, shortened: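 Counter screen run in ERR cells (2,000 cells/well): cells pre-incubated 6 h, then treated with compounds for 17.5 h at 37 C. Fluorescence was read 30 min after CellTiter-Fluor addition.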

[2] = target: Luciferin 4-monooxygenase (Photinus pyralis) (UniProt P08659); test: qHTS assay to identify small molecule inhibitors of firefly luciferase (AID 1224835); also: series mostly up to about 120 µM; nearly all actives have a fitted effect of over 25% in size
Procedure, shortened: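 Quantitative HTS format; KM concentrations of both substrates. Purified P. pyralis FLuc activity quantified from luminescence images.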

[3] = qHTS assay to identify small molecule agonists of the constitutive androstane receptor (CAR) signaling pathway - cell viability counter screen (AID 1224836); also: series mostly up to about 92 µM; nearly all actives have a fitted effect of over 45% in size
Procedure, shortened: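 Cell viability multiplexed with the CAR agonist screen: CellTiter-Fluor fluorescence after 23 hr at 37 C. HepG2-CYP2B6-hCAR cells got compounds at 15 concentrations with PK11195 at 0.75 uM final.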

[4] = qHTS assay to identify small molecule antagonists of the constitutive androstane receptor (CAR) signaling pathway - cell viability counter screen (AID 1224837); also: series mostly up to about 92 µM; nearly all actives have a fitted effect of over 45% in size
Procedure, shortened: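 CITCO at 50 nM final was added alongside compounds (15 concentrations) to double-stable hCAR/CYP2B6-2.2kb HepG2 cells. Following 23 hr at 37 C, cell viability was quantified by CellTiter-Fluor fluorescence intensity.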

[5] = target: Nuclear receptor subfamily 1 group I member 3 (Homo sapiens) (UniProt Q14994); test: qHTS assay to identify small molecule antagonists of the constitutive androstane receptor (CAR) signaling pathway (AID 1224838); also: nearly all actives have a fitted effect of over 40% in size
Procedure, shortened: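 Inhibition of CITCO-driven (50 nM final) CYP2B6 reporter expression is measured in HepG2 cells stably carrying hCAR. Fifteen compound concentrations are applied for 24 h at 37 C, followed by luciferase luminescence.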

[6] = target: Nuclear receptor subfamily 1 group I member 3 (Homo sapiens) (UniProt Q14994); test: qHTS assay to identify small molecule agonists of the constitutive androstane receptor (CAR) signaling pathway (AID 1224839); also: nearly all actives have a fitted effect of over 15% in size; also: potency is read from the fitted curve at half-maximal effect; as to activation: series mostly up to about 92 µM
Procedure, shortened: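 Luminescent ONE-Glo read-out after 24 hr, 37 C exposure of double-stable HepG2-CYP2B6-hCAR reporter cells to a 15-point compound series, in the presence of 0.75 uM PK11195 (final).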

[7] = qHTS assay to identify small molecule antagonists of the estrogen related receptor signaling pathway with the pleiotropic PPARgamma coactivator (PGC) from Tox21 10K library (AID 1224841; call rule not given here; also: series mostly up to about 92 µM; actives are mostly falling curves and most rising ones were filed inactive; nearly all actives have a fitted effect of over 50% in size)
Procedure, shortened: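 One-Glo luminescence, measured after half an hour at room temperature, quantified reporter output of PGC/ERR cells. These had been plated at 2,000 per well, incubated 6 h, dosed with compounds in DMSO, then kept 18 h at 37 C.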

[8] = target: Thyrotropin receptor (Homo sapiens) (UniProt P16473); test: qHTS assay to identify small molecule agonists of the thyroid stimulating hormone receptor (TSHR) signaling pathway (AID 1224843; calls by dose curve; also: nearly all actives have a fitted effect of over 45% in size)
Procedure, shortened: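 Using 15 concentrations per compound in triplicate, cAMP production was monitored in TSHR-HEK293 cells after 30 min compound incubation at RT; HTRF reagents followed, with fluorescence intensity recorded after 1 h.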

[9] = qHTS assay to identify small molecule agonists of the estrogen related receptor signaling pathway with the pleiotropic PPARgamma coactivator (PGC) from Tox21 10K library (AID 1224842); also: nearly all actives have a fitted effect of over 15% in size
Procedure, shortened: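 PGC/ERR reporter cells (NTP line) were seeded 2,000 per well, rested 6 h at 37 C/5% CO2, then pin-dosed with compounds in DMSO for 18 h at 37 C; luciferase read by One-Glo luminescence after 30 min at room temperature.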

[10] = qHTS assay to identify small molecule antagonists of the estrogen related receptor signaling pathway with the pleiotropic PPARgamma coactivator (PGC) from Tox21 10K library - cell viability counter screen (AID 1224840; active = well fitted cell-killing curve with a large enough effect in the repeat runs, not every such curve was filed as active; also: nearly all actives have a fitted effect of over 40% in size)
Procedure, shortened: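 Readout: fluorescence intensity from CellTiter-Fluor after 30 min at 37 C/5% CO2. Preceded by 17.5 h treatment of PGC/ERR cells with DMSO-dissolved compounds, added 6 h post-seeding.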

Sequence of Luciferin 4-monooxygenase (Photinus pyralis) (P08659 whole entry, looked up): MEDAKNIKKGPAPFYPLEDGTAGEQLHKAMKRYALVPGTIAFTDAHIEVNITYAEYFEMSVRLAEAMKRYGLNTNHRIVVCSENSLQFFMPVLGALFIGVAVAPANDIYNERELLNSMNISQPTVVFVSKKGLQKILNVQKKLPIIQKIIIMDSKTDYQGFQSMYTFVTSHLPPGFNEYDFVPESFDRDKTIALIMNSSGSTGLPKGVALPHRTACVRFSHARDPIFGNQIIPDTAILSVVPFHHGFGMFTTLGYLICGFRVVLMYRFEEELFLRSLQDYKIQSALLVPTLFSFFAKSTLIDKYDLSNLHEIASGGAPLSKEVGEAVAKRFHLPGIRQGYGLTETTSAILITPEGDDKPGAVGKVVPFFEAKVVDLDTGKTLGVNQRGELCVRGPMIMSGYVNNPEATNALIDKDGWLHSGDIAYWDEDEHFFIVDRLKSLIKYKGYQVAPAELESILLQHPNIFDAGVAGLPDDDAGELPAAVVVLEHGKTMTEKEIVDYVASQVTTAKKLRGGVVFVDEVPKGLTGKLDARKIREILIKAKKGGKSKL
Sequence of Thyrotropin receptor (Homo sapiens) (P16473 whole entry, looked up): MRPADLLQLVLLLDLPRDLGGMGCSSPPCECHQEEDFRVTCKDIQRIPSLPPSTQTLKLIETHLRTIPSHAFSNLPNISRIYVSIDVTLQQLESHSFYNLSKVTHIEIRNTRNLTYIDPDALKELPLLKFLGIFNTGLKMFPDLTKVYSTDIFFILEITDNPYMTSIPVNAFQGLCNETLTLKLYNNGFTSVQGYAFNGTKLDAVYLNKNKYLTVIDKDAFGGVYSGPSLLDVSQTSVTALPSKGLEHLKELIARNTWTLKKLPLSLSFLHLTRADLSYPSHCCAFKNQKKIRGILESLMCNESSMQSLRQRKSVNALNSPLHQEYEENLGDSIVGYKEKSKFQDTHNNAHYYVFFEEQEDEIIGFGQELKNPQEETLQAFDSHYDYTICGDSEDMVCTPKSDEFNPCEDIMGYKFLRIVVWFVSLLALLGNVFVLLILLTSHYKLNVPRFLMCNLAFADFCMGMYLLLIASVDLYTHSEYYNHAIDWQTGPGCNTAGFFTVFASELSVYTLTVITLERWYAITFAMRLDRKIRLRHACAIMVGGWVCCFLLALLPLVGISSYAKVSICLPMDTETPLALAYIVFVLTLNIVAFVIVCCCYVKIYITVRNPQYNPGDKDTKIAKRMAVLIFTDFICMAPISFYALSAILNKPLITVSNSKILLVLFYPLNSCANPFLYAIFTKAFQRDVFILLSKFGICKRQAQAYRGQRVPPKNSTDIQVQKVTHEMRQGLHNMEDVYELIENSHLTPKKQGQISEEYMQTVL
Sequence of Nuclear receptor subfamily 1 group I member 3 (Homo sapiens) (Q14994 whole entry, looked up): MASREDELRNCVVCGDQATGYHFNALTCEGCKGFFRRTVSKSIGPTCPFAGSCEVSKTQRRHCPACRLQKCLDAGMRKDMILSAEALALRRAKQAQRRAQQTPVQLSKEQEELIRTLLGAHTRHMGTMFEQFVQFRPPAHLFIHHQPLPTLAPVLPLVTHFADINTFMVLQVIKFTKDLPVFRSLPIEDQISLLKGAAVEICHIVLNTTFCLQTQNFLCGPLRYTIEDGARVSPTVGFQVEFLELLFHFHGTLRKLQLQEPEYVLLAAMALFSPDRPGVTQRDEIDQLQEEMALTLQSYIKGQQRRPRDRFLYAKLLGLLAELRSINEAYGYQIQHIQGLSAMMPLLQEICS

With `O=C(c1ccccc1)C1CCCCC1` the Potency [1] was “inactive”, the Potency [2] was “inactive” and the Potency [3] was “inactive”. For the same molecule, the Potency [4] was “inactive”, the Potency [5] was “inactive” and the Potency [6] was “inactive”. The Potency [7] was “inactive” and the Potency [8] was “inactive”.

In the case of `NC(CSCC(=O)O)C(=O)O` (configuration not stated), the Potency [1] is reported as “inactive”, the Potency [2] is reported as “inactive” and the Potency [3] is reported as “inactive”. For the same molecule, the Potency [4] was “inactive”, the Potency [5] was “inactive” and the Potency [6] was “inactive”. The Potency [7] was “inactive” and the outcome [9] was “inactive”.

With `CCCCOCCOCCOCCCC` the Potency [1] was “inactive”, the Potency [2] was “inactive” and the Potency [3] was “inactive”. The Potency [4] was “inactive”, the Potency [5] was “inactive” and the Potency [6] was “inactive”. The Potency [7] was “inactive” and the Potency [8] was “inactive”.

For `CCCN(CCC)CCc1cccc2c1CC(=O)N2`, the Potency [1] was “inactive”, the Potency [2] was “inactive” and the Potency [3] was “inactive”. The Potency [4] was “inactive”, the Potency [5] was “inactive” and the Potency [6] was “inactive”. The Potency [10] was “inactive” and the Potency [8] was “inactive”.

For `O=c1[nH]c(=O)n([C@H]2C[C@H](O)[C@@H](CO)O2)cc1I`, the Potency [1] was “inactive”, the Potency [2] was “inactive” and the Potency [3] was “inactive”. For the same molecule, the Potency [4] was “inactive”, the Potency [5] was “inactive” and the Potency [6] was 11.9 µM (active). For the same molecule, the Potency [7] was “inactive”, the outcome [9] was “inactive” and the Potency [8] was “inactive”.

With `CCc1ccc(O)c(OC)c1` the Potency [1] was “inactive”, the Potency [2] was “inactive” and the Potency [3] was “inactive”. The Potency [4] was “inactive”, the Potency [5] was “inactive” and the Potency [6] was “inactive”. The Potency [7] was “inactive”, the outcome [9] was “inactive” and the Potency [8] was “inactive”.

With `NCCCNCCSP(=O)(O)O` the viability change, negative = cytotoxic [1] was 2.57% [at 8.39 µM], the activity change, negative = inhibition [2] was 0.729% [at 10.5 µM] and the viability change, negative = cytotoxic [3] was 10.5% [at 8.39 µM]. The activity change, negative = cytotoxicity [4] was 2.76% [at 8.39 µM], the activity, negative = inhibition [5] was -1.02% [at 8.39 µM] and the activation [6] was -1.23% [at 8.39 µM]. For the same molecule, the viability change, negative = cytotoxic [10] was 11.6% [at 8.39 µM] and the activation [8] was 0.0403% [at 8.39 µM].

With `CN(C)CCCNCCCN(C)C` the Potency [1] was “inactive”, the Potency [2] was “inactive” and the Potency [3] was “inactive”. The Potency [4] was “inactive”, the Potency [5] was “inactive” and the Potency [6] was “inactive”. The Potency [7] was “inactive”, the outcome [9] was “inactive” and the Potency [8] was “inactive”.

With `CCN1CCC[C@H]1CNC(=O)c1cc(S(N)(=O)=O)ccc1OC` the Potency [1] was “inactive”, the Potency [2] was “inactive” and the Potency [3] was “inactive”. For the same molecule, the Potency [4] was “inactive”, the Potency [5] was “inactive” and the Potency [6] was “inactive”. For the same molecule, the Potency [10] was “inactive” and the Potency [8] was “inactive”.

For `N=c1nc(N2CCCCC2)cc(N)n1O`, the Potency [1] was “inactive”, the Potency [2] was “inactive” and the Potency [3] was “inactive”. For the same molecule, the Potency [4] was “inactive”, the Potency [5] was “inactive” and the Potency [6] was “inactive”. The Potency [10] was “inactive” and the Potency [8] was “inactive”.

With `NS(=O)(=O)c1ccccc1Cl` the Potency [1] was “inactive”, the Potency [2] was “inactive” and the Potency [3] was “inactive”. The Potency [4] was “inactive”, the Potency [5] was “inactive” and the Potency [6] was “inactive”. The Potency [7] was “inactive”, the outcome [9] was “inactive” and the Potency [8] was “inactive”.

For `CCC(=O)OC(C)c1ccccc1` (configuration not stated), the Potency [1] was “inactive”, the Potency [2] was “inactive” and the Potency [3] was “inactive”. The Potency [4] was “inactive”, the Potency [5] was “inactive” and the Potency [6] was “inactive”. The Potency [7] was “inactive”, the outcome [9] was “inactive” and the Potency [8] was “inactive”.

In the case of `CC(C)NCC(O)c1ccc(NS(C)(=O)=O)cc1` (configuration not stated), the Potency [1] is reported as “inactive”, the Potency [2] is reported as “inactive” and the Potency [3] is reported as “inactive”. For the same molecule, the Potency [4] was “inactive”, the Potency [5] was “inactive” and the Potency [6] was “inactive”. The Potency [10] was “inactive” and the Potency [8] was “inactive”.

For `CCOc1ccc(C(=O)OCCN(CC)CC)cc1`, the Potency [1] was “inactive”, the Potency [2] was “inactive” and the Potency [3] was “inactive”. The Potency [4] was “inactive”, the Potency [5] was “inactive” and the Potency [6] was “inactive”. For the same molecule, the Potency [7] was “inactive”, the outcome [9] was “inactive” and the Potency [8] was “inactive”.

In the case of `C/C=C(\C)C#N`, the Potency [1] is reported as “inactive”, the Potency [2] is reported as “inactive” and the Potency [3] is reported as “inactive”. The Potency [4] was “inactive”, the Potency [5] was “inactive” and the Potency [6] was “inactive”. For the same molecule, the Potency [7] was “inactive”, the outcome [9] was “inactive” and the Potency [8] was “inactive”.

With `N=C(N)c1ccccc1` the Potency [1] was “inactive”, the Potency [2] was “inactive” and the Potency [3] was “inactive”. The Potency [4] was “inactive”, the Potency [5] was “inactive” and the Potency [6] was “inactive”. For the same molecule, the Potency [10] was “inactive” and the Potency [8] was “inactive”.

In the case of `O=c1cc(CO)occ1O`, the Potency [1] is reported as “inactive”, the Potency [2] is reported as “inactive” and the Potency [3] is reported as “inactive”. For the same molecule, the Potency [4] was “inactive”, the Potency [5] was “inactive” and the Potency [6] was “inactive”. The Potency [7] was “inactive”, the outcome [9] was “inactive” and the Potency [8] was “inactive”.

In the case of `c1ccc([C@H]2CN3CCSC3=N2)cc1`, the Potency [1] is reported as “inactive”, the Potency [2] is reported as “inactive” and the Potency [3] is reported as “inactive”. For the same molecule, the Potency [4] was “inactive”, the Potency [5] was “inactive” and the Potency [6] was “inactive”. The Potency [10] was “inactive” and the Potency [8] was “inactive”.

With `CN(C(=O)c1c(O)c2ccccc2n(C)c1=O)c1ccccc1` the Potency [1] was “inactive”, the Potency [2] was “inactive” and the Potency [3] was “inactive”. The Potency [4] was “inactive”, the Potency [5] was “inactive” and the Potency [6] was “inactive”. The Potency [7] was “inactive” and the outcome [9] was “inactive”.

In the case of `CCCCC(CC)COC(=O)c1ccccc1O` (configuration not stated), the Potency [1] is reported as “inactive”, the Potency [2] is reported as “inactive” and the Potency [3] is reported as “inactive”. For the same molecule, the Potency [4] was “inactive”, the Potency [5] was “inactive” and the Potency [6] was “inactive”. The Potency [7] was “inactive”, the outcome [9] was “inactive” and the Potency [8] was “inactive”.

For `O=C1OC(=O)C2CCCCC12` (configuration not stated), the Potency [1] was “inactive”, the Potency [2] was “inactive” and the Potency [3] was “inactive”. For the same molecule, the Potency [4] was “inactive”, the Potency [5] was “inactive” and the Potency [6] was “inactive”. For the same molecule, the Potency [7] was “inactive” and the outcome [9] was “inactive”.

In the case of `C[C@H](NC(CCc1ccccc1)C(=O)O)C(=O)N1CCC[C@H]1C(=O)O` (some centres not stated), the Potency [1] is reported as “inactive”, the Potency [2] is reported as “inactive” and the Potency [3] is reported as “inactive”. The Potency [4] was “inactive”, the Potency [5] was “inactive” and the Potency [6] was “inactive”. The Potency [7] was “inactive” and the Potency [8] was “inactive”.

With `Nc1nc2c(ncn2COC(CO)CO)c(=O)[nH]1` the Potency [1] was “inactive”, the Potency [2] was “inactive” and the Potency [3] was “inactive”. The Potency [4] was “inactive”, the Potency [5] was “inactive” and the Potency [6] was “inactive”. The Potency [10] was “inactive” and the Potency [8] was “inactive”.

For `CCOC(=O)Nc1ccc(NCc2ccc(F)cc2)nc1N`, the Potency [1] was “inactive”, the Potency [2] was “inactive” and the Potency [3] was “inactive”. The Potency [4] was “inactive”, the Potency [5] was “inactive” and the Potency [6] was “inactive”. For the same molecule, the Potency [7] was “inactive”, the outcome [9] was “inactive” and the Potency [8] was “inactive”.

With `COc1ccccc1OCC(O)CN1CCN(CC(=O)Nc2c(C)cccc2C)CC1` (configuration not stated) the Potency [1] was “inactive”, the Potency [2] was “inactive” and the Potency [3] was “inactive”. For the same molecule, the Potency [4] was “inactive”, the Potency [5] was “inactive” and the Potency [6] was “inactive”. The Potency [10] was “inactive” and the Potency [8] was “inactive”.

In the case of `CCCCCCCCS(=O)(=O)Cl`, the Potency [1] is reported as “inactive”, the Potency [2] is reported as “inactive” and the Potency [3] is reported as “inactive”. The Potency [4] was “inactive”, the Potency [5] was “inactive” and the Potency [6] was “inactive”. The Potency [7] was “inactive” and the Potency [8] was “inactive”.

For `CC(C)(C)NCCNC(C)(C)C`, the Potency [1] was “inactive”, the Potency [2] was “inactive” and the Potency [3] was “inactive”. For the same molecule, the Potency [4] was “inactive”, the Potency [5] was “inactive” and the Potency [6] was “inactive”. The Potency [7] was “inactive”, the outcome [9] was “inactive” and the Potency [8] was “inactive”.
